The source of these data is PubChem BioAssay (NCI).

This is part of a sample that, as a whole, favours compounds with a hit. Of some 83,000 tested, about 20% had one in any assay.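 Growth was measured after 48 h exposure to one concentration of compound in 96-well plates. Values under 10 count as active.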 A number with no mark means an inactive call. The source made the active and inactive calls.

Assay in all cases: NCI-60 one-dose screen, 48 h (100 = growth as untreated, 0 = no growth, -100 = all killed)
Holding throughout (details): 10 µM

Assay [1] has as its system SR leukemia.
For assay [2], the system named is RPMI-8226 leukemia.
For assay [3], the system named is OVCAR-8 ovarian.
The subject of assay [4] is OVCAR-5 ovarian.
The subject of assay [5] is OVCAR-4 ovarian.
Assay [6] relates to SK-OV-3 ovarian.
Assay [7] deals with IGROV1 ovarian.
For assay [8], the system named is OVCAR-3 ovarian.
Assay [9] relates to HS 578T breast.
The test system of assay [10] is NCI/ADR-RES ovarian.

With `CCOC(=O)c1cc(C(=O)c2ccc(OC)c(OC)c2)n2c1ccc1ccc3cccnc3c12`, the growth in [1] is 23.1%; in assay [2], 5.4% (active); in [3] it was 29%; in assay [4], 79.7%; in assay [5], 59.2%; in [6], 17.8%. The growth was 46% in assay [7], 10.3% in assay [8], 25% in [9] and 21.6% in assay [10].
Regarding `O=C(O)COc1c(Cl)cc([N+](=O)[O-])cc1Cl`, the growth in assay [1] is 82.3%; in assay [2] it was 101%; in assay [3], 99.3%; in assay [4] it was 95.7%; in [5] it was 108%; in assay [6], 92.3%. Further, the growth in assay [7] was 93.6%; in assay [8], 113%; in [9] it was 105%; in [10] it was 108%.
As for `CC(=O)OC1C=CC(OC(C)=O)O1` (stereo not given), the growth in [1] was 101%; in [2] it was 92.4%; in assay [3], 94.2%; in assay [4], 101%; in [5], 97.5%; in assay [6] it was 91.8%. Also, the growth is 89.8% in assay [7], 102% in assay [8], 87.4% in [9] and 99.2% in [10].
For `O=C(CC(CC(=O)c1ccccc1)c1ccccc1O)c1ccccc1`, the growth in assay [1] was 92.9%; in assay [2], 85.2%; in assay [3] it was 95.9%; in [4], 96.9%; in assay [5] it was 91.2%; in [6], 94.5%. In addition, the growth in assay [7] was 101%; in [8], 94.3%; in assay [9] it was 86.6%; in [10], 92.1%.
For the compound `CC(=O)Nc1ccc(CC[C@H]2CCC/C=C/[C@@H]3C[C@H](O)C[C@H]3[C@H](O)/C=C/C(=O)O2)cc1`, the growth in [1] was 3.92% (active); in assay [2], 3.69% (active); in assay [3], 0.483% (active); in assay [4] it was 23%; in assay [5], 18.4%; in assay [6], 29.8%. Also, the growth in assay [7] was 20.3%; in [8], 6.39% (active); in assay [9], 34.9%; in assay [10] it was 18.7%.
Turning to `COc1cc(/C=C/c2cc(/C=C/c3ccc(O)c(OC)c3)n(C(=O)Nc3ccc(C)cc3)n2)ccc1O`, the growth in assay [1] is -14.7% (active); in assay [2] it was -14.5% (active); in [3] it was -2.98% (active); in assay [4] it was 20.5%; in assay [5] it was 16.1%; in assay [6], -29.1% (active). Moreover, the growth in assay [7] was 4.76% (active); in [8], -34.1% (active); in [9], -16% (active); in [10] it was 20.5%.
Take `O=C1c2ccccc2C(=O)c2c1ccc1c(=O)n(-c3ccccc3C(F)(F)F)nnc21`: the growth was 31.1% in [1]; 18% in assay [2]; 9.15% (active) in assay [3]; 34.2% in [4]; 1.52% (active) in [5]; 69.9% in [6]. The growth is -27.9% (active) in assay [7], -17.6% (active) in assay [8], 73.1% in assay [9] and -16.4% (active) in assay [10].
Consider `CS(=O)(=O)c1nccc(-c2c(-c3ccc(OCCc4ccccc4)cc3)nc3sccn23)n1`, for which the growth is 88.5% in [1]; 94.8% in assay [2]; 98% in assay [3]; 94.7% in assay [4]; 67.8% in assay [5]; 101% in assay [6]. In addition, the growth was 110% in assay [7], 104% in assay [8], 87% in assay [9] and 98.3% in assay [10].
For `Cc1nn(-c2ccc(-c3ccc(OC(F)(F)F)cc3)cc2)c2nc(Cc3ccccc3)nc(N)c12`, the growth in [1] is 41.8%; in assay [2], 92.1%; in assay [3] it was 33%; in assay [4], 57.6%; in assay [5], 4.27% (active); in [6], 56.9%. Moreover, the growth in [7] was 47.3%; in assay [8], 46.5%; in assay [9], 55.5%; in assay [10] it was 40.5%.
With `CCCc1cn(CC(=O)Nc2nc3ccccc3s2)nn1`, the growth in assay [1] is 110%; in assay [2], 112%; in assay [3] it was 100%; in [4], 98.6%; in [5] it was 109%; in [6], 110%. Besides, the growth in [7] was 97.3%; in assay [8], 107%; in [9], 101%; in [10], 107%.
As for `O=C(Cn1cc(CO)nn1)Nc1nc2ccccc2s1`, the growth is 100% in assay [1]; 107% in [2]; 99.4% in assay [3]; 101% in assay [4]; 108% in assay [5]; 104% in assay [6]. For the same compound, the growth is 97.8% in [7], 101% in assay [8], 109% in [9] and 101% in [10].
Consider `COc1cc2cc(Oc3ccc(NC(=O)Nc4ccc(Cl)c(C(F)(F)F)c4)cc3)c(C)nc2cc1OC`, for which the growth in [1] is -32.5% (active); in assay [2], -26.4% (active); in assay [3] it was 7.34% (active); in assay [4], 18%; in [5], 17.1%; in assay [6], -4.09% (active). The growth was -7.69% (active) in [7], -27.3% (active) in assay [8], 2.5% (active) in [9] and 2.01% (active) in assay [10].
As for `C[C@]12CCC3c4ccc(O)cc4C[C@@H](CCCCCCCCCS(=O)CCCC(F)(F)C(F)(F)F)C3C1CC[C@@H]2O` (stereo not given in full), the growth in [1] is 44.6%; in assay [2], 62.5%; in assay [3] it was 77.7%; in [4], 84.5%; in [5], 66.2%; in [6] it was 103%. Besides, the growth in [7] is 92.3%; in assay [8], 88.4%; in assay [9] it was 81.4%; in assay [10], 70.4%.
